In PubChem BioAssay (EPA / NIEHS):
Results filed as inconclusive are left out. Calls of active or inactive are those of the source. Rule for the calls: active = hit-call score of the fitted dose curve at least 0.9, where 1 is the maximum; inconclusive = response in the unintended direction; inactive = score below 0.9.

Each compound was assayed against Peroxisome proliferator-activated receptor gamma (Homo sapiens) (UniProt P37231) (assay: OT_PPARg_PPARgSRC1_0480: Odyssey Thera (OT) 8-hour Protein-Complementation Assay for Peroxisome Proliferator-activated Receptor Gamma / SRC-1 Co-activator (AID 2283387);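 note: nuclear to cytoplasmic split Venus YFP fluorescence ratio reporting PPARg SRC-1 interaction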).
Peroxisome proliferator-activated receptor gamma (Homo sapiens), sequence (P37231 whole entry, looked up, the tested form may be a part): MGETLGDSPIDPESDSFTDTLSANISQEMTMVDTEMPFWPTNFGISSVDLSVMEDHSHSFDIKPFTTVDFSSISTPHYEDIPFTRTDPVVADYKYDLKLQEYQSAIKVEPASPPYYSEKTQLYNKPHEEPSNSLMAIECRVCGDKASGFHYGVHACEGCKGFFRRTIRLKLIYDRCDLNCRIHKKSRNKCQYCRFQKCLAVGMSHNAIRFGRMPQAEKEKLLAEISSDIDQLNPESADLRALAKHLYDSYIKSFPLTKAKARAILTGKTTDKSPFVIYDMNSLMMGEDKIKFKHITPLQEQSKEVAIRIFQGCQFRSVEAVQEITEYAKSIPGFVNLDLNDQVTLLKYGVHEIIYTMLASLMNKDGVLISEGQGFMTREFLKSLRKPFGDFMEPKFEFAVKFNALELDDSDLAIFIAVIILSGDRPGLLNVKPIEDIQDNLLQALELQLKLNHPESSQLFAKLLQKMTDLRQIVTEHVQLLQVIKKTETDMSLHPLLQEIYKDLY
Summary of the method: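 Split-YFP (IFP1/IFP2) PPARg/SRC-1 reporter, HEK293T, 37 °C, 5% CO2; 8 h compound; formaldehyde fix + Draq5; high-content imaging, N/C ratio, ≥350 cells/image, positive direction vs DMSO.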

Row | SMILES | outcome
1 | O=C(O)COc1nc(Cl)c(Cl)cc1Cl | inactive
2 | CCCCOC(=O)c1ccccc1C(=O)OCCCC | inactive
3 | COC(=O)c1ccccc1C(=O)OC | inactive
4 | C=CCC1=C(C)[C@@H](OC(=O)[C@@H]2[C@@H](C=C(C)C)C2(C)C)CC1=O | inactive
5 | C#CCOS(=O)OC1CCCCC1Oc1ccc(C(C)(C)C)cc1 (stereo not drawn) | inactive
6 | Cc1ccc(-c2c(Cl)nc(C#N)n2S(=O)(=O)N(C)C)cc1 | inactive
7 | CC(Oc1ccc(Cl)cc1Cl)C(=O)O (stereo not drawn) | inactive
8 | CCc1nn(C)c(C(=O)NCc2ccc(C(C)(C)C)cc2)c1Cl | inactive
9 | CCCN(CCC)c1c([N+](=O)[O-])cc(S(N)(=O)=O)cc1[N+](=O)[O-] | inactive
10 | COc1ccc(C(c2ccc(OC)cc2)C(Cl)(Cl)Cl)cc1 | inactive
11 | CCCCC(CC)COC(=O)c1ccccc1C(=O)OCC(CC)CCCC (stereo not drawn) | inactive
12 | N#Cc1nn(-c2c(Cl)cc(C(F)(F)F)cc2Cl)c(N)c1S(=O)C(F)(F)F (stereo not drawn) | inactive
13 | CO/C=C(/C(=O)OC)c1ccccc1Oc1cc(Oc2ccccc2C#N)ncn1 | inactive
14 | CCCCNC(=O)OCC#CI | inactive
15 | Fc1ccc(Oc2ccnc3cc(Cl)cc(Cl)c23)cc1 | inactive
16 | O=C(Nc1ccccc1)Nc1ccnc(Cl)c1 | inactive
17 | COC(=O)C(C)Oc1ccc(Oc2ccc(Cl)cc2Cl)cc1 (stereo not drawn) | inactive
18 | COC(=O)C=C(C)OP(=O)(OC)OC | inactive
19 | CC(C)(C)c1ccc(CSc2cnn(C(C)(C)C)c(=O)c2Cl)cc1 | inactive
20 | CN(C)C(=S)SSC(=S)N(C)C | inactive
21 | COC(=O)N(OC)c1ccccc1COc1ccn(-c2ccc(Cl)cc2)n1 | inactive
22 | CNC(=O)ON=CC(C)(C)SC | inactive
23 | CS/C(C)=N/OC(=O)N(C)SN(C)C(=O)O/N=C(\C)SC | inactive
24 | COc1cnc(OC)n2nc(NS(=O)(=O)c3c(OCC(F)F)cccc3C(F)(F)F)nc12 | inactive
25 | N#Cc1cc(Br)c(O)c(Br)c1 | inactive

These compounds were tested against Peroxisome proliferator-activated receptor gamma (Homo sapiens) (UniProt P37231) (assay: OT_PPARg_PPARgSRC1_1440: Odyssey Thera (OT) 24-hour Protein-Complementation Assay for Peroxisome Proliferator-activated Receptor Gamma/ SRC-1 Co-activator (AID 2283388);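 note: nuclear to cytoplasmic ratio of reconstituted Venus YFP fluorescence in fixed imaged cells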).
Summary of the method: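 Readout: nuclear-to-cytoplasmic 488 nm fluorescence ratio, ≥350 cells per image, 8 images per well, after 24 h compound exposure of HEK293T expressing PPARg/SRC-1 split-YFP fusions. Activity fitted in positive direction against DMSO.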

Row | SMILES | outcome
26 | C=CCC1=C(C)[C@@H](OC(=O)[C@@H]2[C@@H](C=C(C)C)C2(C)C)CC1=O | inactive
27 | CCCCNC(=O)OCC#CI | inactive
28 | O=C(Nc1ccccc1)Nc1ccnc(Cl)c1 | inactive
